# Screening data from PubChem.
# MPTP inh – mitochondrial permeability transition pore inhibitors, primary screen, biochemical, isolated mouse mitochondria, absorbance; AID 602449, 2012; Ca2+ swelling absorbance, 30 min; 360,000 compounds, 1.4% hits; inhibition, % at 10 µM;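 active = inhibition of 50% or more, scaled per plate between neutral and stimulator controls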;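 note: 0% = DMSO wells given calcium and 100% = 1 mM EGTA wells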
# ANO1 activ – TMEM16A chloride channel activators or potentiators, primary screen, cell-based, HTS | Anoctamin-1 (Mus musculus), Q8BHY3 | 340,000 compounds, 0.3% hits | HEK293 TMEM16A/YFP-H148Q/I152L, iodide quench fluorescence; hits give low values | AID 623877, 2012 | B-score at 10 µM;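 active = fluorescence-ratio B-score plate-corrected deviation score at least 3 library SD below zero, with starting fluorescence score within 5 deviations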;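 note: channel opened by trigger with iodide after compound preincubation; score built on the fluorescence ratio of max minus min over baseline; more negative score means more quench and so TMEM16A activation or potentiation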
# Target sequence (Q8BHY3 whole entry, looked up): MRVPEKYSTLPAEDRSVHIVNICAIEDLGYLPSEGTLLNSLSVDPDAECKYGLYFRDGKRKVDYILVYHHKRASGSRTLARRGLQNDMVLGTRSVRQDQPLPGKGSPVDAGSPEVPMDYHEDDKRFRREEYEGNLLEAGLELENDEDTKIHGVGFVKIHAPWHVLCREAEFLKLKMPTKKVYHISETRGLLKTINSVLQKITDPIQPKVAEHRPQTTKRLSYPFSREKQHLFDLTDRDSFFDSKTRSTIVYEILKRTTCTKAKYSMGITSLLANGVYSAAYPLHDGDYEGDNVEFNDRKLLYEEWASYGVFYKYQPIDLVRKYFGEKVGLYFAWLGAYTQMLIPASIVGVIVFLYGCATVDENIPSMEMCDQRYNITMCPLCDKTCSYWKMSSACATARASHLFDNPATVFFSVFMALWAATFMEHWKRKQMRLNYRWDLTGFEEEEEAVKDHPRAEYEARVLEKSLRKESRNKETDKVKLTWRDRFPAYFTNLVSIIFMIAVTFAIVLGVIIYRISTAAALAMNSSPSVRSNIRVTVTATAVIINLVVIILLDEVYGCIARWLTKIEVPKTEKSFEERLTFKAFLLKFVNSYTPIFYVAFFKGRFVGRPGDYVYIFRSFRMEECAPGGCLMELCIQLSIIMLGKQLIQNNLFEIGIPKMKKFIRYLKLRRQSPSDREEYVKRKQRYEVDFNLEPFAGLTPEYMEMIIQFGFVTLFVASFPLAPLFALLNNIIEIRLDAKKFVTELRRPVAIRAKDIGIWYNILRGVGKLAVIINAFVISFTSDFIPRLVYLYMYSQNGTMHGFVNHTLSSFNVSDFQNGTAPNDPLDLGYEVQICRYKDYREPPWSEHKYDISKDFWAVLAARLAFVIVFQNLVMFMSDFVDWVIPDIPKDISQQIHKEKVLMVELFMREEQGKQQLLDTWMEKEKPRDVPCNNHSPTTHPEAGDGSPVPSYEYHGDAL
# CRFR2-BP antag – antagonists of CRF-BP/CRF-R2 complex, primary screen, cell-based, HEK293, calcium dye fluorescence, uHTS; 350,000 compounds, 0.59% hits; CRF-induced calcium fluorescence; inhibition, % at 11.8 µM;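 active = inhibition of the ligand-induced calcium signal above about 50% at the single tested concentration, limit read from the data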
# CRFBP-R2 agonist – agonists of CRF-BP/CRF-R2 complex, primary screen, cell-based, HEK293, calcium dye fluorescence, uHTS | CRF-binding protein / CRF receptor 2 complex (human) | calcium dye fluorescence (FLIPR); percent of saturating CRF peptide response | activation, % at 13.2 µM | 350,000 compounds, 0.46% hits;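 active = activation of at least 50%, plus an integration ratio under a set limit after plate pattern correction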;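 note: plate controls were neutral control wells without compound for no effect and CRF at EC100 for full effect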
# NR3A LBD binder – binders of NR3A ligand-binding domain, primary screen, biophysical, differential scanning fluorimetry, uHTS; Glutamate receptor ionotropic, NMDA 3A (GRIN3A) ligand-binding domain; NR3A LBD differential scanning fluorimetry, Tm shift; 0% = protein alone, 100% = glycine-bound protein; Tm shift relative to glycine control, % at 25 µM; 340,000 compounds, 2.5% hits; AID 1259313, 2017;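 active = melting temperature shift of at least 10% of the positive control shift, at one fixed dose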
# ANO1 block – TMEM16A chloride channel inhibitors, primary screen, cell-based, HTS; HEK293 TMEM16A/YFP iodide influx fluorescence, ionomycin; normalized B-score (activity score, 25-100; higher = stronger inhibition) at 10 µM; 310,000 compounds, 1.2% hits; AID 588511, 2011;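 active = ratio plate-corrected score three or more library SD toward inhibition, starting fluorescence score within five deviations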;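 note: score derived from kinetic fluorescence span divided by baseline fluorescence per well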
# * hit, by the source's call; i = inactive; / = no result given. Shown are actives, neighbours in structure and some others; about 5.1% of the full set was active somewhere.
SMILES,MPTP inh,ANO1 activ,CRFR2-BP antag,CRFBP-R2 agonist,NR3A LBD binder,ANO1 block
CCOC(=O)/C(C#N)=C\c1ccc(O)c(OC)c1,2,i,3,0,-1,i
NS(=O)(=O)c1ccc(NC(=S)NCCc2ccccc2)cc1,-3,i,-8,-1,12*,i
COCCNC(=O)c1ccc(CSc2nc3ccccc3s2)cc1,0,i,6,-1,0,i
CCCC(=O)Nc1ccc(C(=O)Nc2cc(C(F)(F)F)ccc2Cl)cc1,-5,i,-10,15,-1,i
COc1cc(/C=N/NC(=O)c2sc(N)c(C#N)c2C)ccc1O,5,i,-10,1,15*,i
CN(C(=O)COC(=O)Cn1cnc2ccccc21)C1CCCCC1,3,i,4,3,-2,/
O=C1CC(C(=O)Nc2ccc(Cl)cc2)n2ncnc2N1 (stereo unspecified),0,i,-12,7,1,i
CC(=O)Nc1sc(/C(C#N)=C\c2cccc(Cl)c2)nc1-c1ccc(C)cc1,36,i,-405,319*,-5,i
Cn1c2ccccc2c2cc(/C=N/NC(=O)c3ccc(N)cc3)ccc21,0,i,9,0,17*,i
O=[N+]([O-])c1cccc(S(=O)(=O)Nc2ccc(S(=O)(=O)N3CCCC3)cc2)c1,0,i,-12,0,-8,i
O=C(c1ccccc1)N1CCN(Cc2ccc3c(c2)OCO3)CC1,0,/,-25,7,1,i
CN(c1ccccc1)c1cc(Br)nc(Br)c1,2,i,22,0,1,i
COc1cc(/C=C/C(=O)OCC(=O)NCc2ccco2)ccc1OC(F)F,1,i,0,-2,14*,i
COc1ccc(NC(=O)C2Cc3cc(S(=O)(=O)N4CCCCC4)ccc3N2C(C)=O)cc1Cl (stereo unspecified),-1,i,3,2,-3,i
Cc1nc2ccc(NC(=O)c3ccco3)cc2s1,3,i,15,0,16*,i
CC1(C(=O)Nc2ccc3c(c2)OCO3)CCN1C(=O)CCC1CCCC1 (stereo unspecified),0,/,/,/,/,/
CCCCN(C)CC(O)Cn1cc(/C=C/C(=O)c2cccs2)c2ccccc21 (stereo unspecified),0,i,-94,33,-8,i
O=C(OCCOc1ccccc1F)c1cccc(S(=O)(=O)N2CCOCC2)c1,-1,i,8,0,1,/
O=c1c2ccccc2sc2ccc(NCCCN3CCOCC3)cc12,29,i,-100,102*,-10,i
COCCCNC(=O)c1ccccc1SC,-1,i,3,1,13*,i
CC1=CN2C(=NC(=O)CC2(C)C(=O)N(CC(=O)NC2CCCC2)c2ccccc2C)C=C1 (stereo unspecified),1,i,54*,0,2,i
NC(=O)C1(NC2CCCCC2)CCN(Cc2ccccc2)CC1,1,i,-1,2,1,/
COc1ccc(C(=O)OCC(=O)c2ccco2)cc1[N+](=O)[O-],2,/,-4,-2,/,/
Nn1c(-c2cccc(O)c2)nnc1-c1cccc(O)c1,0,i,-7,2,0,/
COc1ccc(/C=N/Nc2cc(C)nc3ccc(OC)cc23)c(OC)c1,46,i,12,1,-1,100*
SMILES,MPTP inh,ANO1 activ,CRFR2-BP antag,CRFBP-R2 agonist,NR3A LBD binder,ANO1 block
Cc1ccc(NC(=O)c2cccc(NC(=O)/C=C/c3ccco3)c2)cc1C,-3,i,-8,0,15*,i
Fc1ccc(NC(=S)NCc2cccnc2)cc1,1,-7*,25,-4,-1,i
Cn1c(SCC(=O)Nc2cccc(C(=O)O)c2)nnc1-c1cc2cc(Br)ccc2o1,0,i,-11,2,-4,i
O=C(COc1ccc2c3c(c(=O)oc2c1)CCC3)Nc1ccccn1,0,i,-16,1,3,i
N#CC1=C(N)Oc2cc(O)c(Cl)cc2C1c1cccnc1 (stereo unspecified),0,-5.2*,-20,22,-3,i
S=C(NCCc1ccccc1)NCCc1ccccc1,4,i,3,-1,26*,i
COc1cc2c(cc1OC)CN(c1ccc(C(N)=O)cc1[N+](=O)[O-])CC2,-2,i,1,-1,-45,i
Cc1ccc(C)c(NC(=O)CC2Oc3ccccc3NC2=O)c1 (stereo unspecified),0,i,-17,-2,0,i
N/C(CN1CCCCC1)=N\S(=O)(=O)c1cc(Cl)cc(Cl)c1,4,i,113*,-2,-2,i
Cc1ccccc1/C=N/NC(=O)c1ccc(-n2cnnn2)cc1,-1,i,0,0,30*,/
NS(=O)(=O)c1ccc(NS(=O)(=O)c2ccc(C3CNC(=O)C3)cc2)cc1 (stereo unspecified),0,i,-4,-1,1,i
COc1ccc(OC)c(C(=O)Cn2nnc3ccccc3c2=O)c1,-2,i,-19,1,2,i
Cc1cccc(C)c1-n1cccc1/C=C1\SC(=S)N(c2cccc(C(=O)O)c2)C1=O,3,i,30,-1,1,100*
Cn1cc(/C=C2\SC(=S)N(NC(=O)c3cccc(Cl)c3)C2=O)c2ccccc21,6,i,-33,36,20*,/
COc1ccc(C(=O)NNC(=O)c2ccccc2[N+](=O)[O-])cc1,-1,i,17,1,0,i
